Anthrax LF prot – Bacillus anthracis LF protease inhibitors, primary screen, biochemical, multiplex microsphere, MLPCN library. multiplex microsphere protease cleavage assay. inhibition, % at 10 µM. 0.12% of 360,000 active; further: plate controls were buffer without enzyme for full effect and enzyme alone for no effect
MazEF act – activators of E. coli MazEF toxin-antitoxin RNase, primary screen, biochemical, fluorescence, uHTS; activation, % at 20 µM; FAM/BHQ RNA-DNA oligo cleavage fluorescence, 5 h; 0.32% of 350,000 active; in the data active means activation above about 50%
Target sequence (P0AE70 whole entry, looked up): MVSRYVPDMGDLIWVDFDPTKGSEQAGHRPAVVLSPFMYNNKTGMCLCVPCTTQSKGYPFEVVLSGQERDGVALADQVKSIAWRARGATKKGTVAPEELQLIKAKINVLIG
Bead autofluor – counter-screen for toxin protease inhibitors: compound fluorescence; compound autofluorescence counterscreen, microsphere flow cytometry; stronger effect = higher value; fluorescence intensity (no concentration beside the values); 3.1% of 360,000 active; in the data active means fluorescence intensity above about 16000; inconclusive means no clear call, values can overlap the other calls
BoNT-F LC inh – BoNT/F light chain protease inhibitors, primary screen, biochemical, flow cytometry, MLPCN library; Botulinum neurotoxin type F light chain protease (Clostridium botulinum); Multiplex microsphere protease cleavage assay; inhibition, % at 10 µM; 0.22% of 360,000 active; in the data active means inhibition above about 35%, passing the limit was not always enough; inconclusive means no clear call, values can overlap the other calls; further: plate controls were buffer without enzyme for full effect and enzyme alone for no effect
BoNT-A LC inh2 – BoNT/A light chain protease inhibitors, primary screen, biochemical, flow cytometry, MLPCN library; multiplex microsphere protease substrate cleavage; inhibition, % at 10 µM; 0.17% of 360,000 active; AID 588499, 2011; Botulinum neurotoxin type A light chain protease (Clostridium botulinum A str. ATCC 3502); further: plate controls were buffer without enzyme for full effect and enzyme alone for no effect
* = called active by the depositor; u = inconclusive; x = no result given. A selection: hits, their analogues and other compounds. The true share with any hit is near 3.6%. Unless noted, no stated cut-off is given here; in the data, active means inhibition above about 30%; inconclusive means no clear call, values can overlap the other calls; inactive means below that.

SMILES	Anthrax LF prot	MazEF act	Bead autofluor	BoNT-F LC inh	BoNT-A LC inh2
O=C(C(=O)N1CCN(c2ccccc2F)CC1)c1cn(CC(=O)N2CCCC2)c2ccccc12	0	0	3102	0	0
O=C(Nc1ccccc1)c1ccc2nc(-c3ccco3)c(-c3ccco3)nc2c1	19	9	19000*	24	u
COc1ccccc1Oc1cc(C#N)c(C#N)cc1-n1nnc2ccccc21	-8	0	22329*	2	2
Cc1ccccc1C(NC(N)=O)c1ccccc1 (configuration not stated)	-3	-21	16482*	-4	-2
O=C(/C=C/c1ccccc1)NNC(=O)C1CC1	-4	-2	21872*	4	4
O=C(NC1=NCCS1)c1cccs1	-5	4	4826	-4	-2
COc1ccc2cc(C(=O)N/N=C/c3sc4ccccc4c3O)ccc2c1	9	-195	2973	-10	34*
CC(=NCc1ccccc1)c1ccc(O)cc1O	-4	-8	3928	4	0
CC(C)N1CC(C(=O)Nc2ccc(Cl)cc2Cl)CC1=O (configuration not stated)	-9	0	3099	-3	0
CC1CCCCC12NC(=O)N(CC(=O)NC(=O)NCc1ccco1)C2=O (configuration not stated)	-2	-5	22867*	-2	1
CCOc1ccc2nc(SCC(=O)NCc3ccco3)sc2c1	0	-11	21294*	4	3
CCCOC(=O)c1ccc(NC(=O)CCC(=O)OCC)cc1	0	3	21063*	11	4
Cn1c(SCC(=O)Nc2ccccc2F)nnc1-c1cccs1	-2	-17	3740	0	-1
N#C/C(=C\c1ccccc1[N+](=O)[O-])C(=O)NCc1ccccc1	-9	-13	4673	u	u
COC(=O)c1scc(C)c1N/N=C(\C)c1cc(F)c(Cl)cc1F	-2	-10	16330*	-2	0
O=c1cnnc(SCCc2ccccc2)[nH]1	-1	4	23384*	3	1
Cc1nc(NC(=S)NC(=O)c2ccccc2)sc1C(=O)N(C)C	-3	3	21936*	1	1
COc1ccc(N2CCN(C(=O)CSc3nnc4c(C)cc5c(C)cc(C)cc5n34)CC2)cc1	0	-3	6079	-7	1
CCOC(=O)c1c[nH]c2c(Cl)c(Cl)ccc2c1=O	4	0	3885	10	0
CCOc1cc(S(=O)(=O)NCc2ccncc2)ccc1Cl	-2	3	4901	-4	-1
Nc1nc(Cn2nnc(-c3ccccc3F)n2)nc(N2CCOCC2)n1	2	2	4445	-8	0
CC(=O)c1c(C)[nH]c(C(=O)COc2cc(C)cc(C)c2)c1C	-5	1	21911*	0	2
CC(=O)N1CCCc2cc(S(=O)(=O)NC(C(=O)NC(C)c3ccccc3)C(C)C)ccc21 (configuration not stated)	1	11	16474*	-1	-1
COc1ccc(Nc2ccccc2)c(C)c1	-2	3	22653*	-2	2
CC(C)c1onc(C(=O)N2CCC(C(N)=O)CC2)c1[N+](=O)[O-]	0	1	4789	-7	0
SMILES	Anthrax LF prot	MazEF act	Bead autofluor	BoNT-F LC inh	BoNT-A LC inh2
CCOc1cc(CNn2cnnc2)ccc1OCC(=O)NC1CCCCC1	-2	-5	21782*	-6	-5
Cc1c(N=Cc2c(O)n(CCc3ccccc3)c(=O)[nH]c2=O)c(=O)n(-c2ccccc2)n1C	-3	8	2905	0	0
Cc1cc(C)c(C)c(S(=O)(=O)N[C@@H](C)C(=O)OCC(=O)NC2CCCC(C)C2C)c1C (some centres not stated)	-9	-2	2926	0	0
Cc1cc2c(c(=O)n1CCCn1ccnc1)C(c1ccco1)C(C#N)=C(N)O2 (configuration not stated)	0	5	22337*	0	1
CCOC(=O)C1=C(C)N(C)C(=S)NC1c1ccc(Cl)cc1Cl (configuration not stated)	-2	-9	2308	-7	0
COc1cc(C(c2c(C)[nH][nH]c2=O)c2c(C)[nH][nH]c2=O)ccc1OCc1ccc([N+](=O)[O-])cc1	1	7	21766*	-1	3
CCn1cc(C(=O)NCc2ccc3c(c2)OCO3)c(=O)c2cc(S(=O)(=O)N(C)C)ccc21	-2	6	9237	3	1
Cc1ccc(OCCSc2nc3ccccc3n2CCC(=O)O)c(C(C)C)c1	-5	-21	3915	7	0
CS(=O)(=O)c1ccc(N2CCN(C3CC(=O)NC3=O)CC2)cc1 (configuration not stated)	-1	1	2732	-4	0
COc1ccccc1CN1C(=O)CN(C2CCCC2)C(=O)C1c1ccc(F)cc1 (configuration not stated)	-9	-8	16593*	-1	u
CCC(=O)Nc1ccc(S(=O)(=O)Nc2cccc(C)c2)cc1OC	0	2	23804*	-3	-2
C[C@@H]1CN([C@@H](C)CO)C(=O)c2cc(NS(=O)(=O)c3ccc(F)cc3)ccc2O[C@@H](C)CCCCO[C@H]1CN(C)C(=O)NC1CCCCC1	-6	-1	2968	4	0
CCC(C(=O)N1CCC2(CC1)OCCO2)c1ccccc1 (configuration not stated)	-2	-8	16484*	1	u
Cc1cc(Cl)ccc1OCC(=O)N1C(C)CCCC1C (configuration not stated)	-7	-13	24242*	-4	-4
O=C(O)c1ccccc1N(c1ccccc1)c1ccccc1	x	-7	x	x	x
O=C(C1CCC(=O)N1Cc1ccccc1Cl)N1CCN(c2ccc(F)cc2)CC1 (configuration not stated)	4	1	2793	-2	0
COc1cccc2cc(C(=O)C3=C(O)C(=O)N(CCN(C)C)C3c3ccc(Cl)cc3)oc12 (configuration not stated)	30*	4	3918	u	u
Cc1ccc(OC(=O)N(C)C[C@@H]2OCc3cn(nn3)CCCC(=O)N([C@H](C)CO)C[C@H]2C)cc1	-2	-5	3524	-1	0
CCc1cccc(CC)c1-n1c(SCC(=O)N2CCc3ccccc3C2)nnc1-c1cccnc1	16	7	36354*	19	18
Cc1cc(C(=O)COc2cccc(-n3cnnn3)c2)c(C)n1-c1ccccc1	-3	4	16603*	-2	0
Cn1c(=O)c2c(nc(SCCN3CCOCC3)n2Cc2ccccc2Cl)n(C)c1=O	-5	0	5471	-2	0
Cc1onc(-c2ccccc2)c1C(=O)NC1CC1	x	-17	x	x	x
